Results taken from the supplement of paper PMC3334620.
The full ranking holds about 33,000 sequences; the median of “E-score (-0.5 to 0.5)” is about -0.035, and the highest 2% start at about 0.35. The full list was thinned out, with the highest values kept by preference.

target: T1, Pdr3 (UniProt P33200); assay: PBM E-score (8-mer binding enrichment) (E-score (-0.5 to 0.5)); higher = stronger / more preferred TF binding; details: protein concentration: 200 nM; construct: GST-full length
T1 sequence: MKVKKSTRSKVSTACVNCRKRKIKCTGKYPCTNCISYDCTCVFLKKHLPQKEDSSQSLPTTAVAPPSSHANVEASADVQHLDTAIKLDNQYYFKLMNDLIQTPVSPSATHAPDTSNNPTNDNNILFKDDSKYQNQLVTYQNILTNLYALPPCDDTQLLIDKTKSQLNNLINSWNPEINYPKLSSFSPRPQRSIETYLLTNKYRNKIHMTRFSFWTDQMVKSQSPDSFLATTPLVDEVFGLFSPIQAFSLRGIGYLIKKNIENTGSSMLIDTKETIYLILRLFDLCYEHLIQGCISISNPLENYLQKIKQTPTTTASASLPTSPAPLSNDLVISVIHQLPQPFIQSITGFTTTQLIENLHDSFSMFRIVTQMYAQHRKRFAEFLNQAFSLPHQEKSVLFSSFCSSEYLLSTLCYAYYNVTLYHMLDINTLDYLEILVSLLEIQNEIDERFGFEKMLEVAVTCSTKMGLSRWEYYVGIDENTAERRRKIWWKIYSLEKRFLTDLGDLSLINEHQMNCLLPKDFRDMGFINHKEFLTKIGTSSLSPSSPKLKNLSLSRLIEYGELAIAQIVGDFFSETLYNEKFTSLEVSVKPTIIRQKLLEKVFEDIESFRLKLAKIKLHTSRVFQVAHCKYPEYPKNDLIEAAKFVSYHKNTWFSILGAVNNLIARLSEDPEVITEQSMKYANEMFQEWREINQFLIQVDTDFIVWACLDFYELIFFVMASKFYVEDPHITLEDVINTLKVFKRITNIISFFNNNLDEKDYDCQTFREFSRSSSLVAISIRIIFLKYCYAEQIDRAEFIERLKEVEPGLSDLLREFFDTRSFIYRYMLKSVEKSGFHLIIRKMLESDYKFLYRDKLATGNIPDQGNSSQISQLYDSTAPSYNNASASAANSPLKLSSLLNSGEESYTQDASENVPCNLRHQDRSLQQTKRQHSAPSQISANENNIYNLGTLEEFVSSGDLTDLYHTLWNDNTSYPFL
Method in brief: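 Using PURExpress in vitro transcription/translation, GST-tagged yeast transcription factors were made in full-length or DNA-binding-domain form. These were applied at about 100-200 nM to double-stranded universal all-10-mer Agilent arrays, and bound protein was detected with fluorescent anti-GST. Scans were normalised with masliner before the Universal PBM Analysis Suite assigned E-scores to ungapped eight-base words pooled with their reverse complements.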

Sequence	PBM E-score
AACGCGGC	0.123
AGCACAAA	0.12
CGGAATAC	0.427
AGACGGAA	0.422
GCAGCTCC	0.144
TATCCGCA	0.335
GTCCGGAA	0.457
AATCGGAC	0.212
AGCCCGGG	0.383
CGCCTCCG	0.295
AAGAGATA	-0.206
AGGGCCTG	-0.195
ACACGGAG	0.284
AACGAGAA	-0.0948
CCGGCCCA	-0.0155
TCACGGGA	0.203
CGGCGAGA	0.0811
ATGTCGTA	-0.238
CTCGTAGC	-0.167
CCGGTTCG	0.217
ATTCCGCG	0.479
ATAGACCC	0.154
GTCACGCA	-0.0717
CTCTTTCA	-0.137
CACCCAGC	-0.0529

Sequence	PBM E-score
AAGCCCGC	0.213
GGTAAAGA	-0.0497
CGCCGACC	0.135
CCAATGCC	0.0068
TTATGGAA	0.0348
ATCTTCCG	0.376
AGCTGTCC	-0.116
ACGGGTCG	0.227
ACCGTTCC	0.364
CAGGAAAG	-0.278
ATGTCCGC	0.223
CCAACGGC	-0.0155
GCGGAGCC	0.296
ATCAGTCA	0.0413
GCCATTAC	0.137
ACTGGAGC	-0.056
CTTTCCTC	-0.162
AAACGGGA	0.352
CCAGAAGG	-0.0321
AAAGTCTC	-0.186
TCCGGTAA	0.307
ATCCGCAA	0.222
CGCGCGCA	0.347
GGCCGAAA	0.199
TAAGCACA	0.108

Sequence	PBM E-score
AATCTTGT	0.126
ATCACCCA	-0.0491
TTACGGAA	0.419
CGATTGCG	0.202
GACACGGC	0.171
ATGGTCCC	-0.0703
CCGGTCCC	0.312
GTCTAGGA	-0.256
AGTCCGGA	0.422
CCGGGTTA	0.353
ATCCCGAT	0.302
ATTCGGTC	0.0502
GCCCGGGA	0.393
ATGGTTCA	0.0467
CCCATCCA	0.00501
CCGCCGGC	0.401
ATCGGAAC	0.469
CCCGCCGC	0.27
ATGGTTCC	0.371
GATCTGCA	-0.0215
AAGAAATC	-0.104
ACTTGCAG	-0.177
GGACCGCA	0.243
AGACGGGC	0.0159
TCCGATAA	0.289

Sequence	PBM E-score
ATTACTAA	-0.0285
CCGTCCCG	0.371
CTCTTCCC	0.0704
ATCGCCGG	0.373
CTTTCCGC	0.384
TCGGAAAA	0.4
ACCACGGG	0.205
ATCCCCCG	0.278
AGAATACT	-0.121
CTGTTGAC	-0.162
AGGAAGGC	-0.185
AGGGACAG	-0.3
TCCACGAA	-0.0449
GAGGTCAC	-0.0512
CGGAATCA	0.456
AATTCGAT	0.0319
ACTGGGAC	-0.0292
AAACCCGC	0.258
TCGAGAAA	-0.197
CTCAGACC	-0.0888
ACACGGAA	0.438
AATTCCCT	-0.207
ATCCGGAT	0.465
CCCGTGGC	0.233
CTGCCGGA	0.32

Sequence	PBM E-score
CCCTAAGA	-0.243
ACCCACAG	-0.278
CGCAACTA	0.0897
ATGTACCG	-0.0139
CGACGGAA	0.439
GCCGGATA	0.368
CATCCGCA	0.237
AAGCGCGT	-0.113
CTAAGATC	-0.0406
CGGCGCGC	0.245
ATCAAAGA	-0.143
GCAAGCCC	-0.0061
AACGGACT	0.0833
CCCACGGC	0.0935
TCGCGAAA	0.131
CCAGTTCC	0.318
CGTTTTAG	-0.195
GGCCCGGA	0.336
CAGGAACA	-0.0115
ACCGGATC	0.34
GCCCCGGA	0.41
ACACTAGT	-0.167
CGGAACGA	0.464
ACGGATTA	0.217
AAGGCATC	-0.216

Sequence	PBM E-score
GGGCGGGA	0.35
AGCGGTCC	0.0698
CAGTTCCA	-0.0348
CCGGGGCC	0.367
CATCCGCG	0.359
ATCACCCG	0.358
AGCGCGGC	0.107
AGGAAGAA	-0.186
CGGAGCAA	0.338
ATAGCGTC	-0.153
CGTAGAGA	-0.182
CAGAAATC	-0.108
AGATCCGA	0.169
CCGCGGCC	0.459
CTAGGAAG	-0.214
ACCGCGTA	0.174
ACCGGGTC	0.184
CAGACCCG	0.279
AACGGAAA	0.464
ACTGTGAG	-0.0549
CTTTCTGC	-0.0975
AGCCTTTC	-0.167
ATAACGGG	0.0143
ATAACGGC	0.135
ACCGGGAT	0.357

Sequence	PBM E-score
CCCGGGGA	0.414
AGTTCTGG	-0.0246
TACGGATA	0.224
AGGTCCGA	0.305
TCCCCCGA	0.0813
ATATACCC	0.102
GTAGTGAC	0.0971
GGCGGAAC	0.467
ATGTGGTA	-0.0392
CCCTCGGC	0.173
GCCGGGAC	0.316
AACCTTTG	-0.165
CACGGGCC	0.196
AGGAAAAA	-0.157
GTCCCCGA	0.166
AGCCGGAG	0.362
AGATTCCC	0.198
CGTTCGGC	0.171
AGTTCCCC	0.0744
AATCCCGT	0.409
GACGGAAC	0.475
AGTACTGG	-0.222
AACTAGAC	-0.106
AACGGACG	0.241
CTCCGGAC	0.382

Sequence	PBM E-score
AACGGATA	0.417
GGTCGGAA	0.4
GATTCCAA	-0.0548
ACCTTCCC	0.0674
GCCACGGC	0.0607
ACGGGATA	0.38
AAGAGCAG	-0.0681
ACTAGAAA	-0.213
CGCATGAG	-0.164
ACGCTACC	-0.183
CCCCGGCC	0.0967
CTCTCGGC	0.118
AGGCGTAC	-0.182
AGGGCGGA	0.285
AGTTCCGC	0.467
AGGCATTG	-0.0729
ATCCGCCC	0.251
CAAATGCG	0.0429
AGAGGATG	0.0386
ACTTAACC	-0.166
AATCAACA	0.115
CGTATAGA	-0.231
CCGCCGCA	0.202
ACGCCGGA	0.289
AAAATGAG	-0.188

Sequence	PBM E-score
AGTTCCTA	0.0135
ACTACCGA	-0.0714
TCTGTGAA	-0.0705
ATAAGCAA	-0.128
CTCCGGCC	0.0522
CACGGAAA	0.449
CCGGGGTC	0.327
ACATTCCA	-0.0365
CGTCCGTC	-0.0265
ACACAGTC	-0.0508
GGCACTAA	0.156
GCGTGTCC	0.201
CCGCCCGG	0.407
CCTGAAGA	-0.0192
TCACCGGA	0.329
CCTTTCCG	0.387
AGCGGCGA	0.197
CGGATAAA	0.383
CGGGAAGA	0.391
ATCCAAAA	-0.00928
GACCGGAC	0.28
TCAACGCA	-0.0152
ATATTCCC	0.266
CATGAAGC	0.058
CGAATCCA	0.0811

Sequence	PBM E-score
AACGCAGG	-0.0195
CCTTCCGA	0.323
CAGTCCCG	0.273
CCGGACCA	0.337
CGGATATA	0.346
GTGCCTAA	-0.288
CTTCCCGA	0.291
GCCTCGGA	0.308
GACGGACC	0.33
AGGAAAGC	-0.105
AGGAATCC	0.0872
CTATAAGC	-0.129
TATCGCGA	0.258
CGGAAATA	0.45
CTATCAGC	-0.156
AGGATAAC	-0.212
AGATTACA	-0.107
CGGATACA	0.364
AATATTTG	0.0496
GCGGGATA	0.322
GAATCACC	-0.027
AACGGGAC	0.217
TAGGGTGA	0.00768
ACGGACCC	0.344
CCGATTCC	0.395

Sequence	PBM E-score
CGGCGTAA	-0.0269
CGGACGGA	0.367
CCCGTCGA	0.215
CACGGAAC	0.483
GGCCTTCA	0.0249
GTCAAGGA	-0.0724
AAGGAACT	0.0764
GGGTCCGA	0.234
CCGCTCCC	0.151
GATCCGCA	0.319
CCCGCCCA	0.231
CCCACGGA	0.424
CATTTCCC	0.203
GCGGACCC	0.336
CACCAAAA	-0.054
ACTTCCAA	-0.127
CCAATAGG	-0.154
GCGGGAAA	0.332
GGCCAGAC	0.075
CCTATGGA	-0.127
CATCCCCA	-0.0591
CGTTCCTC	0.194
AAAAGAGT	-0.208
AGGGGAAA	-0.0896
CCGGACCG	0.378

Sequence	PBM E-score
CTGCGGAC	0.1
AAGATTCG	0.108
GCGACGGA	0.374
CCGCTAGG	0.0934
ACGGTAAA	0.0442
ACAATGCT	-0.171
ATCTCCGC	0.292
CTCCGTGC	0.263
TCAACGAA	0.0322
ACTATGTA	-0.181
ACATCCAC	-0.04
ACAATGCA	0.0617
GAGGTGTA	-0.13
CCCGCGCC	0.265
ACGGAAGA	0.373
AGATCGTA	-0.304
CCATTCAG	0.0183
CCCCGGGA	0.417
CTGGATCC	0.285
CCCGGCAC	0.154
ACTCTGCA	-0.125
AAACCCGG	0.401
AGGGAAGA	-0.238
CCGTAACA	-0.0633
ACCGGCAC	0.192

Sequence	PBM E-score
ATCTCGGA	0.376
CGGAAACC	0.425
ATTCCAGA	0.0594
ATCTAGAG	-0.177
AAATTGCG	0.0648
CCGGGTGA	0.404
AAATATAT	0.19
AGTTCTAA	0.00941
CAGCCACG	0.145
GTCGCGAA	0.0709
GATCGGTA	0.146
CCGATCCA	0.155
GTCAGATA	-0.0744
CAATCCCG	0.392
CGCTCCAA	-0.0785
CAGGCACA	-0.171
ACGGGTTC	0.202
CGGAACAG	0.466
CGCCGGCC	0.32
CGGGGAAA	0.246
TACCCGGA	0.381
GCTTGGCC	-0.00234
ACTTCGGA	0.318
CGATCCCC	0.0699
AGGGGCAC	-0.293

Sequence	PBM E-score
GTCCGGAC	0.481
CCGTCACG	0.238
AGTATGCC	-0.0201
ACCTAAAG	-0.12
CCGTCGGC	0.285
CCGGCAGC	0.362
GACAGAAC	0.0194
AACCACCC	-0.00213
AATGCCGT	0.36
AACCCTGT	-0.104
CAACTTTA	-0.0602
AGGATCTA	-0.352
ATATCCGC	0.333
ACTCCGCC	0.343
CTATGGCC	-0.124
CTCCCGGA	0.386
GACATCTA	-0.0109
CGTGGAAA	0.243
CACTTAGA	-0.119
GTGGGAAA	-0.0227
AAATCTAT	-0.00749
CATCTCCC	0.155
